# Hits are enriched below; roughly 1.7% of the tested compounds scored in any of these assays.
# CHT allo act: CHT positive allosteric modulators, primary screen, cell-based, membrane potential dye, choline EC20; High affinity choline transporter 1 (Homo sapiens), Q9GZV3; B-score at 10 µM; actives 0.49% (n = 310,000); CHT-expressing cells; active compounds read high; LV-AA mutant CHT in HEK293 cells;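 active = initial fluorescence not abnormally high and integrated response B-score, plate-corrected, over 3 SD above library mean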
# Target sequence (Q9GZV3 whole entry, looked up): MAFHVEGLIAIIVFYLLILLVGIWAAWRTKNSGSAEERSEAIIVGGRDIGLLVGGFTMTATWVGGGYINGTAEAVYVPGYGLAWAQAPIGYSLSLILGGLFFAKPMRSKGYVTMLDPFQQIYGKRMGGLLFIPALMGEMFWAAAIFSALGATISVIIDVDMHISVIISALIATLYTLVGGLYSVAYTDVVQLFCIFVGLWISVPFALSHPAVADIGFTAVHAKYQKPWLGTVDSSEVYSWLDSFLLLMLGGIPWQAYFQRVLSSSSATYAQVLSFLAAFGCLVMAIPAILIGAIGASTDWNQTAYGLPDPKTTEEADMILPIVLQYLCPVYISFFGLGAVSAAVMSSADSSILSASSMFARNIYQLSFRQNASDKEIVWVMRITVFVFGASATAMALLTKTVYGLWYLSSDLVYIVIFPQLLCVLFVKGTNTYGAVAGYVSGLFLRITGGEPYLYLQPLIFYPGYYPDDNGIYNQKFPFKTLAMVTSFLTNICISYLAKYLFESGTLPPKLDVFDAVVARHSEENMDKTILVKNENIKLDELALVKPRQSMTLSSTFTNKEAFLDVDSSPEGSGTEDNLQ
# beta cell repl: inducers of MIN6 beta-cell proliferation, primary screen, ATP luminescence, uHTS; actives 0.29% (n = 330,000); MIN6 cells proliferation, ATPlite luminescence, 48 h; cells starved in 0.2% serum; 100% = growth in 10% serum; AID 2380, 2010; proliferation, % at 10 µM;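 active = compounds whose signal lies at least 3.5 SD above the mean of all wells on their plate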;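 note: 0% = DMSO-treated cells in low-serum medium and 100% = 10% serum control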
# H9c2 TAG inh: inhibitors of triacylglycerol accumulation, primary screen, cell-based, uHTS, fluorescence, H9c2. H9c2 cells, Nile Red lipid (TAG) fluorescence; cells loaded with 200 µM oleic acid. inhibition, % at 12.5 µM. actives 0.66% (n = 230,000). AID 651582, 2012;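 active = pattern-corrected inhibition of lipid staining of at least 50% with the nuclear-stain viability signal not falling by more than 50%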;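 note: 0% = DMSO wells and 100% = triacsin C control wells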
# CHT block: inhibitors of human choline transporter CHT. High affinity choline transporter 1 (Homo sapiens), Q9GZV3. CHT-expressing cells, membrane potential dye, choline response; active compounds read low. B-score at 10 µM. actives 0.86% (n = 310,000). AID 488975, 2010;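 active = B-score over 3 SD under the library average, and starting fluorescence ratio not unusually high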;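 note: choline stimulus applied at its EC90 after an EC20 pre-addition; B-score computed on integrated fluorescence ratio after choline addition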
# CHT act confirm: CHT activators, confirmation, cell-based, membrane potential dye, duplicate | actives 91% (n = 2,500) | shares compounds with CHT allo act | CHT-expressing cells, membrane potential dye fluorescence (FDSS); % of choline EC20–EC90 response window; HEK293 expressing CHT LV-AA mutant; choline added at its EC20 | activation, % at 10 µM;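 active = primary screen active, with duplicate mean activation above negative control mean plus 3 SD, cut at about 11% in these data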
# HEK293 MP dye: membrane potential response in parental HEK293 cells, counter-screen for CHT activator project, cell-based, membrane potential dye. shares compounds with CHT allo act. membrane potential dye fluorescence (FDSS); measured after EC20 choline addition. ratio readout change at 10 µM, hits read low. actives 62% (n = 2,500);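 active = duplicate-averaged ratio beyond 3 SD from buffer wells, up or down, though filed actives are nearly all decreases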
# * hit, by the source's call; i = inactive; nt = no result given.
SMILES,CHT allo act,beta cell repl,H9c2 TAG inh,CHT block,CHT act confirm,HEK293 MP dye
CN1CCC(=O)N(CCSc2ccccc2)CC1,i,5.5,-27.2,i,nt,nt
COc1ccccc1CNC(=O)CCC(=O)N1Cc2cccc(OC)c2Oc2ncccc21,i,-0.1,nt,i,nt,nt
Cc1cc(C)nc(/N=C(\N)Nc2cccc([N+](=O)[O-])c2)n1,i,-0.4,nt,i,27.8*,-45.9*
CCC1=C(OC(=O)N(CC)CC)N2C(=O)OC(=NCC3CC3)[C@]2(Cc2ccccc2)[C@H]2C1=CC[C@H]1C(=O)N(C)C(=O)[C@H]12,7.16*,-1.2,8.9,i,39.8*,i
CCC1(CC)Cc2ccccc2C(=C(C#N)C#N)N1,i,-1.0,-15.0,i,nt,nt
CCCc1cc(C(=O)NNC(=S)NCC2CCCO2)cs1 (centres undefined),i,0.0,nt,i,nt,nt
CC(C)n1cnc2c(Nc3cccc(Cl)c3)nc(NCCCO)nc21,i,3.9,42.2,i,8.8,i
c1ccc(-c2cccc(-c3ccccn3)n2)nc1,i,-5.7,nt,i,14.1*,-46.6*
CCCCN(c1ccccc1)S(=O)(=O)c1cccc(C(=O)Nc2c(C)n(C)n(-c3ccccc3)c2=O)c1,nt,nt,-7.3,nt,nt,nt
CCOC(=O)C1(Cc2ccccc2C(F)(F)F)CCN(Cc2ccon2)CC1,6.95*,-2.1,-15.2,i,20.3*,i
CCc1noc(C)c1C(=O)N1CCN(S(=O)(=O)c2cc(C)ccc2C)CC1,i,5.3,10.6,i,nt,nt
Cc1nc(N=C(N)N)nc2ccccc12,8.1*,-2.8,-20.1,i,67.0*,-59.9*
CC1(C(=O)Nc2cccc(-n3cnnn3)c2)Cc2ccccc2C(=O)O1 (centres undefined),nt,-5.0,1.6,nt,nt,nt
CCc1ccc(NS(=O)(=O)c2c(C(=O)N3CCCCCC3)c(C)n(C)c2C)cc1,i,-1.9,nt,i,nt,nt
CCC[n+]1c2ccccc2cc2ccccc21,i,-5.2,nt,i,75.6*,-70.7*
COc1ccc(CCN2C(=O)NC(NS(=O)(=O)c3ccccc3)(C(F)(F)F)C2=O)cc1OC (centres undefined),i,-3.2,nt,i,nt,nt
Cc1cc(C)c2nc(N3CCN(C)CC3)c(C#N)cc2c1,i,-3.0,8.9,i,nt,nt
COc1ccc2c(c1)c1c3n2CCN(C)C3=NCC1,i,-3.0,nt,i,52.8*,-60.2*
CCOC(=O)c1c(NC(=O)COc2cccc3c2CCN(C)C3=O)sc2c1CCC2,i,0.0,nt,i,25.2*,i
CCOc1ccc(C2C(C(=O)c3cccs3)=C(O)C(=O)N2CCN2CCOCC2)cc1 (centres undefined),i,-1.0,nt,i,nt,nt
CCCCc1c(C)c(C#N)c2nc3ccccc3n2c1NCCN(C)C,nt,0.8,nt,nt,nt,nt
COc1ccc(C(=O)C2CCCN(C(=O)c3csc(C(C)=O)c3)C2)c(C)c1 (centres undefined),i,4.6,nt,i,nt,nt
Cc1cc(=O)n2c3ccccc3n(CC(O)CN3CCCC3)c2c1C#N (centres undefined),6.94*,-1.7,nt,i,51.7*,-45.6*
CC(C)CN1CCN(Cc2cccn2-c2ccc(Cl)cn2)CC1CCO (centres undefined),i,2.0,-7.5,i,54.0*,i
COc1cc(C(=O)NCCC2=CCCCC2)cc(OC)c1OC,i,0.0,nt,i,nt,nt
SMILES,CHT allo act,beta cell repl,H9c2 TAG inh,CHT block,CHT act confirm,HEK293 MP dye
COc1ccc(-c2cn(Cc3ccc(C(=O)NCc4ccc(C)cc4)cc3)c(C(C)N)n2)cc1 (centres undefined),i,-6.8,29.2,i,nt,nt
COc1ccc(Oc2nc(-c3ccncc3)nc3ccccc23)cc1,i,-3.0,21.1,i,nt,nt
c1ccc(CN2c3ccccc3-c3nc4ccccc4n3C2c2ccccn2)cc1 (centres undefined),6.42*,-4.8,nt,i,52.2*,i
COc1ccc(-c2c(C(C)=O)c(C)nc3sc4c(=N)n(N)cnc4c23)cc1,6.72*,0.0,nt,i,41.0*,-38.3*
C=CCOC(=O)c1ccc(-n2cncn2)nc1,i,4.8,6.3,i,20.7*,i
O=C(NCC1CCCO1)c1sc(=S)n2c1[nH]c(=O)c1ccc(C(=O)N3CCCCC3)cc12 (centres undefined),i,1.1,11.3,i,nt,nt
Cc1ccc2cc(C)c(NCCO)nc2c1,8.1*,-1.0,-7.6,i,31.0*,-52.2*
COc1ccccc1NC(=O)CC(c1ccc(F)cc1)c1ccco1 (centres undefined),i,-4.1,-12.5,i,23.7*,i
COc1ccc(Cl)cc1C(=O)OCC(=O)Nc1sccc1C(N)=O,nt,4.7,4.7,nt,nt,nt
CC(=O)N/N=C/c1ccc(OCCOc2ccc(Br)cc2)cc1,i,-1.3,nt,i,nt,nt
CCOC(=O)c1c(CN2CCN(C)CC2)n(C)c2cc(Br)c(OC)cc12,i,-6.3,nt,i,38.7*,-55.2*
COc1cccc(CNS(=O)(=O)c2ccc3c(c2)CC(C)N3C(=O)C2CC2)c1 (centres undefined),i,-1.3,nt,i,nt,nt
Oc1c(Br)cc(/C=N/n2c(-c3ccccc3)n[nH]c2=S)cc1Br,i,-1.8,10.9,i,nt,nt
CN1CCN(c2nc3ccccc3nc2C(C#N)C(=O)OC2CCCCC2)CC1 (centres undefined),8.62*,-5.7,nt,i,44.4*,-47.9*
COc1ccc(S(=O)(=O)CCC(=O)N2c3ccccc3CC2C)cc1 (centres undefined),i,0.6,-10.3,i,nt,nt
Cc1cc[n+](CC(=O)c2ccccc2)c2ccccc12,6.58*,1.1,-6.5,i,34.4*,-35.8*
C(=N\NC1=NCCN1)/c1ccncc1,6.38*,-3.7,-4.1,i,53.7*,-54.5*
O=C(c1cn(-c2ccccc2)nc1-c1cccs1)N1CCOCC1,i,-0.5,-9.0,i,nt,nt

# Source: PubChem (several laboratories)
